JMJD2A Tudor inh = inhibitors of human JMJD2A Tudor domain; O75164; 390,000 compounds, 4.4% hits; AlphaScreen JMJD2A-Tudor / H3K4me3 peptide binding; AID 504339; Potency, µM (titrated, usually from 114 µM), inactives show at the highest dose activity change, negative = inhibition, most hits filed as inhibitors; further: on the % scale 0 is the no-effect control and ±100 the full control effect; nearly all actives have a fitted effect of over 50% in size
HP1b chromo inh = HP1-beta chromodomain-methylated histone interaction inhibition; P83916; AlphaScreen HP1-beta / biotin-H3K9me3 peptide binding; Potency, µM (doses to about 114 µM), inactives show top-dose activity change, negative = inhibition, actives largely listed as inhibitors; 390,000 compounds, 0.56% hits; further: nearly all actives have a fitted effect of over 70% in size
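HP1-beta protein (50 nM final) preincubated 30 min at room temperature with biotinylated H3(1-18)K9me3 peptide (50 nM) in PBS pH 7.4, 0.01% Tween-20, then compound added for 30 min. AlphaScreen streptavidin donor/nickel chelate acceptor beads (10 ug/mL final), 30 min dark, luminescence read.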
G9a block = inhibitors of human histone lysine methyltransferase G9a; Q96KQ7; G9a H3K9 monomethylation, AlphaScreen, 2 h; Potency, µM (doses to about 102 µM), for inactives: top-dose activity, negative = inhibition, actives largely listed as inhibitors; 350,000 compounds, 8.8% hits; further: on the % scale 0 is the no-effect control and ±100 the full control effect; nearly all actives have a fitted effect of over 75% in size
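G9a (20 nM) was preincubated 15 min with compound, then reacted 2 h at room temperature with 500 nM biotin-H3K9 peptide and 20 µM SAM. Monomethyl-H3K9 detected by AlphaScreen using anti-H3K9me1 antibody.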
BAZ2B inh = BAZ2B (human) inhibition. Q9UIF8. AlphaScreen BAZ2B-H3K14Ac peptide displacement. Potency, µM (doses to about 114 µM), for the others: at the highest dose activity change, negative = inhibition, actives largely listed as inhibitors. 360,000 compounds, 4.4% hits. AID 504333; further: on the % scale 0 is the no-effect control and ±100 the full control effect; nearly all actives have a fitted effect of over 60% in size
Target sequence (Q9UIF8 whole entry, looked up): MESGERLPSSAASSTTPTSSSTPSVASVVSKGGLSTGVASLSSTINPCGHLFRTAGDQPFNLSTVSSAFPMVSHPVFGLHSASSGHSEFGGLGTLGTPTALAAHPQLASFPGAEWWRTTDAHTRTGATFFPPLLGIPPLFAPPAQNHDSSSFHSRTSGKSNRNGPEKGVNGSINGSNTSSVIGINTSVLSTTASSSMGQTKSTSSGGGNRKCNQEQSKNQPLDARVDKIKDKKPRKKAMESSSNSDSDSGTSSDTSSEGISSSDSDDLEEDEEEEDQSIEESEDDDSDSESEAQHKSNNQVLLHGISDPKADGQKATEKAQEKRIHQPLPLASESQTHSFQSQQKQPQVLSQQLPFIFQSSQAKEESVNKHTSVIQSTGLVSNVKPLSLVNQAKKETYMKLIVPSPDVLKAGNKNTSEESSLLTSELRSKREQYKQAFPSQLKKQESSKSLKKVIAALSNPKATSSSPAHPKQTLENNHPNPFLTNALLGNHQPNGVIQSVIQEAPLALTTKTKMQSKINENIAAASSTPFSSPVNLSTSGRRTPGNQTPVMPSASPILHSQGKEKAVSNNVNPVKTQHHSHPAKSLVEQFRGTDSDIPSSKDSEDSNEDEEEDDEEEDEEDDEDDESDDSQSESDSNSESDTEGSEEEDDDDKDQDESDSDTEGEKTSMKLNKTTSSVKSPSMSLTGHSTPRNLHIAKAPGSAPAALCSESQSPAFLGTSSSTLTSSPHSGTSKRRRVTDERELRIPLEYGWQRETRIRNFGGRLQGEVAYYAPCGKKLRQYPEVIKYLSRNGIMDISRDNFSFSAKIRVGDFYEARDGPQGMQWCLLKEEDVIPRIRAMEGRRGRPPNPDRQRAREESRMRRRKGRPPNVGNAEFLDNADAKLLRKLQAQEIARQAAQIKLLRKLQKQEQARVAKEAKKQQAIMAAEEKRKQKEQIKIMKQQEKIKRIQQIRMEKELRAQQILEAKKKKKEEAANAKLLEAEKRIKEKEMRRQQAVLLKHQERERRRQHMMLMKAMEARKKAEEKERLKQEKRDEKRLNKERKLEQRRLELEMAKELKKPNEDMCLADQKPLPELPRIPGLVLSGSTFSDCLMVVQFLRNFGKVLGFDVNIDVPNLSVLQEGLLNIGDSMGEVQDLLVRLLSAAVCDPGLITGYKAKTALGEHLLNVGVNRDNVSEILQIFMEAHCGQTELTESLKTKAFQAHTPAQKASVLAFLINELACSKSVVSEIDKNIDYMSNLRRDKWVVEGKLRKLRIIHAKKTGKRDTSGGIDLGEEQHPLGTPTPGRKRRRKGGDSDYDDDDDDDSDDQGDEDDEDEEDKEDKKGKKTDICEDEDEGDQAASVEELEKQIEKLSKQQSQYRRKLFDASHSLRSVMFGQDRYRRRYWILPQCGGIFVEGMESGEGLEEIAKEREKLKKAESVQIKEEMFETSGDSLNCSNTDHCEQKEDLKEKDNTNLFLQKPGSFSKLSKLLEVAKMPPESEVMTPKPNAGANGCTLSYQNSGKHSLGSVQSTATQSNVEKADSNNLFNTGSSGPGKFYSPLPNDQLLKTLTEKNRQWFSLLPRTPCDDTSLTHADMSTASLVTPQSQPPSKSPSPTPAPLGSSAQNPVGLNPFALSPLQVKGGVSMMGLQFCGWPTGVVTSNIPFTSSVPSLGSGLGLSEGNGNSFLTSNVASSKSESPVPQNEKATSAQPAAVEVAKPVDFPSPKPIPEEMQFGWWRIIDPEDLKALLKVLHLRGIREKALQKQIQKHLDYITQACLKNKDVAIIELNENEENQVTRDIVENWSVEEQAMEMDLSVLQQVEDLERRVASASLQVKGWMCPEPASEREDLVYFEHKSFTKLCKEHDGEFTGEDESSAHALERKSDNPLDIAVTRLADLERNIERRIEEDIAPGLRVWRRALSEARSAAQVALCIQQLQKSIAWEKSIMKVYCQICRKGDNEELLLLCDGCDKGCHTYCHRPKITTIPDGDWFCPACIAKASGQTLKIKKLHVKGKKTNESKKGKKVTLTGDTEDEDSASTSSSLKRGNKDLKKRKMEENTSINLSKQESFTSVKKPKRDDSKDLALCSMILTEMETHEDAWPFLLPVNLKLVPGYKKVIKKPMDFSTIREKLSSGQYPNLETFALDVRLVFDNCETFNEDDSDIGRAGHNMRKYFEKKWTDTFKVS
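Complex of BAZ2B and biotin-H3K14Ac (50 nM apiece) forms over 30 min at RT, then faces library compounds up to 110 uM for another 30 min; AlphaScreen beads added, 20 min dark incubation, luminescence read.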
L3MBTL1 inh = L3MBTL1 (human) inhibition | AlphaScreen L3MBTL1–H3K9me1 peptide binding | 230,000 compounds, 0.66% hits | Q9Y468 | Potency, µM (highest dose often 57.1 µM), without a hit: at the highest dose activity, negative = inhibition, most hits filed as inhibitors; further: on the % scale 0 is the no-effect control and ±100 the full control effect; nearly all actives have a fitted effect of over 60% in size
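L3MBTL1 (50 nM) pre-complexed 30 min with biotinylated H3(1-15)K9me1 peptide (75 nM), then compounds added for 30 min at room temperature; AlphaScreen streptavidin donor/nickel chelate acceptor beads (10 ug/mL final) read after 30 min dark incubation.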
Active calls of the source: *; ? = inconclusive; . = no result given; [ ] = remark or other dose. Shown are actives, neighbours in structure and some others; about 11% of the full set was active somewhere. The call rests on the fitted dose curve; in most records, active means well fitted inhibition curve with a large enough effect; inconclusive means small, poorly fitted or top-dose-only effect; inactive means no such curve, though single readings can be large or run the other way. Potency means the concentration at half of the fitted maximal effect.

SMILES | JMJD2A Tudor inh | HP1b chromo inh | G9a block | BAZ2B inh | L3MBTL1 inh
CCOc1cccc(N2C(=O)CC(NCc3ccc(S(N)(=O)=O)cc3)C2=O)c1 (stereo unspecified) | 7% | 53% | 50µM* | -6% | 0%
Cc1ccccc1OCCCCCNCCO | -14% | 66% | -9%[59 µM] | 15% | .
COc1ccc(OCc2nnc(SCC(=O)NC3CCCCC3)o2)cc1 | ? | 9% | 28% | 3% | .
CCCC[C@H]1CCCO[C@@](C(=O)NCc2ccc(C)o2)(C(F)(F)F)C1 | -16% | 18% | . | . | .
O=C(CCN1C(=O)/C(=C/c2ccccc2Cl)SC1=S)NNC(=O)c1ccccc1O | -22% | 11% | -7% | -15% | .
CCOc1ccc(C(=O)Nc2cc3c(cc2N2CCCC2)n(C)c(=O)c(=O)n3C)cc1OCC | -12% | 25% | ? | -33% | .
Cc1ccccc1CNC(=O)c1ccc2[nH]c(C)c(C)c2c1 | 50µM* | -16% | ? | 40µM* | .
CCOc1ccccc1CNC(=O)c1oc2c(c1C)-c1[nH]ncc1CC2 | -21% | 67% | ? | -29% | .
CCCCCCCCCCOCC(O)CN (stereo unspecified) | . | . | 1%[12.7 µM] | . | .
CCc1ccc(C2C(C#N)=C(N)SC(N)=C2C#N)s1 | -33% | 9% | 40µM* | -14% | -12%
Cc1ccc(/C=C/C(=O)NCC2COc3ccccc3O2)o1 (stereo unspecified) | 56µM* | ? | ? | ? | -3%
COc1ccc(N2CCN(CC(O)COc3ccccc3C(C)(C)C)CC2)cc1 (stereo unspecified) | 22µM* | 20µM* | 11µM* | 32µM* | .
CCCc1nnc(NC(=O)CCC(=O)N2CCN(CCn3c(C)ccc3C)CC2)s1 | -3% | 14% | 71µM* | -10% | -8%
CCc1ccc(NC(=O)CSc2nc(-c3ccc(C)cc3)nc3c2Cc2c(CO)cnc(C)c2O3)cc1 | -24% | 43% | 10%[12.7 µM] | 50µM* | -9%
C/C=C/c1ccc(OCCN2CCc3ccccc3C2)c(OC)c1 | 0.89µM* | ? | 45µM* | ? | -1%
CC(C)C1Cc2c(sc3ncnc(NN)c23)CO1 (stereo unspecified) | 25µM* | 22% | -12%[2.33 µM] | 28µM* | .
CCCN1CCC(=NNc2ccc(S(=O)(=O)N(CC)CC)cc2[N+](=O)[O-])CC1 | ? | ? | 35µM* | ? | -2%
CCC(C)N(C(=O)COC(=O)CSc1ccc([N+](=O)[O-])cc1)C1CCS(=O)(=O)C1 (stereo unspecified) | -8% | 19% | 40µM* | -27% | .
Cc1csc2nc(COC(=O)c3cccc(NC(=O)c4cccc(Cl)c4)c3)cc(=O)n12 | -23% | 26% | 11%[59 µM] | -3% | .
COc1ccc(Br)c(C(=O)Nc2cc3c(cc2N2CCCCC2)n(C)c(=O)c(=O)n3C)c1 | -20% | 3% | -33%[59 µM] | -16% | .
COc1ccc(S(=O)(=O)NNC(N)=S)cc1 | 8.9µM* | 45% | 16µM* | . | 12%
COc1ccc(NC(=O)CSc2nc(-c3cccs3)cc(C(F)(F)F)n2)cc1OC | -15% | -6% | -12%[59 µM] | -1% | .
COc1cccc(C2c3c(ncn(-c4ccccc4Br)c3=N)Oc3ccc4ccccc4c32)c1 (stereo unspecified) | 50µM* | . | . | . | .
CCN(CC)CCOC(=O)c1ccc(N/C=C(/C#N)c2nc(-c3ccc(OC)cc3)cs2)cc1 | 56µM* | ? | 11µM* | ? | .
NC(=O)C1CCCN(CC(O)COCc2ccc(Cl)cc2)C1 (stereo unspecified) | 18µM* | -32% | -10% | 50µM* | .
SMILES | JMJD2A Tudor inh | HP1b chromo inh | G9a block | BAZ2B inh | L3MBTL1 inh
CN(C)c1ccc(N=c2sc3ccccc3n2C)cc1 | 10µM* | 10µM* | ? | 7.9µM* | .
CCCCOP(=O)(c1ccc(N(C)C)cc1)C(O)c1ccc(N(C)C)cc1 (stereo unspecified) | 5µM* | -4% | 2.2µM* | ? | .
Nc1cc(C(=O)N2CCN(c3ccc([N+](=O)[O-])cc3)CC2)ccc1N1CC2CC(C1)c1cccc(=O)n1C2 (stereo unspecified) | ? | 1% | ? | -34% | .
O=C(O)c1ccc(/C=N/N2CCN(C3c4ccccc4-c4ccccc43)CC2)cc1 | -15%[11.4 µM] | -5% | . | 45µM* | .
CC(C)Oc1ccc(CNC(=O)C2COc3ccccc3C2)cc1 (stereo unspecified) | -19% | 22%[57 µM] | -2%[59 µM] | 3% | .
COc1cccc2[nH]c3c(N4CCN(Cc5ccc6c(c5)OCO6)CC4)ncnc3c12 | . | . | 45µM* | 35µM* | 7%
Cc1ccc(S(=O)(=O)NC(=O)NCCCCNC(=O)NS(=O)(=O)c2ccc(C)cc2)cc1 | -8%[11.4 µM] | 76% | 7% | 7% | .
Cc1cccc(N2CCN(S(=O)(=O)c3ccc4c(c3)C(C(C)C)C(=O)N4)CC2)c1C (stereo unspecified) | -33% | 24% | -43%[59 µM] | -8%[57.1 µM] | .
Cc1cc(NC(=O)c2ccccc2)ncc1NC(=O)c1ccco1 | -11% | 18% | 25µM* | -13% | 1%
Cc1ccc2c(C)c(C(=O)N(Cc3ccncc3)CC3CCCO3)oc2c1C (stereo unspecified) | -28% | 14% | . | -10% | .
COc1cc(/C=N/N2CCN(c3ccccc3OC)CC2)ccc1O | ? | -9% | ? | ? | -2%
COc1cccc(/C=C2\SC(=S)N(CC3CCCO3)C2=O)c1 (stereo unspecified) | ? | -52% | 28µM* | 8.9µM* | -28%
O=C(Nc1ccc2oc(-c3ccncc3)nc2c1)c1ccc(F)cc1 | ? | 143% | 82% | 50µM* | .
CCN(Cc1ccccc1)S(=O)(=O)c1ccc(-c2coc(C)n2)cc1 | -29% | 7%[57 µM] | 7%[59 µM] | ? | .
COc1ccc(CNCCCC(=O)Nc2c(Cl)ccc(C)c2Cl)cc1OC | 0.79µM* | 79µM* | 3.2µM* | 56µM* | .
CCc1cccc(NC(c2nnc(-c3ccccc3)o2)c2ccc(F)cc2Cl)c1 (stereo unspecified) | 3% | 25% | 5%[59 µM] | 7% | .
COCCn1cc(C(=O)NCc2cccs2)c2c3ccccc3n(C)c2c1=O | -14% | 12% | 50µM* | 6% | 5%
C/C(=N\NC1=N[C@H]2CS(=O)(=O)C[C@H]2S1)c1ccccc1 | ? | 12% | 50µM* | ? | .
Fc1ccc(CNC(=S)NCc2ccc(F)cc2)cc1 | 8% | 29% | 16% | 0% | 9%
O=C(Cc1ccc(NC(=O)N2CCSc3ncccc32)cc1)NCc1ccccc1 | -12% | 9% | -5%[59 µM] | -14% | .
CCc1nc(N2CCN(C(C)=O)CC2)c2c3c(sc2n1)CC(C(C)(C)C)CC3 (stereo unspecified) | ? | -17% | -20% | -2% | 1%
Cc1ccc(S(=O)(=O)N2CCN(c3nc(-c4ncccn4)nc4ccccc34)CC2)cc1 | ? | 56% | . | . | .
C=CCN1CCN(C(c2ccccc2)c2nnnn2CCC(C)C)CC1 (stereo unspecified) | 3.2µM* | 51% | 50µM* | ? | 10%
Cc1ccc(CNC(=O)Cc2c(C)c3cc4c(C)coc4cc3oc2=O)cc1 | -4% | 43% | 8%[59 µM] | -2% | .
C=Cc1ccc(S(=O)(=O)O)cc1 | . | . | 6%[12.7 µM] | . | .
OC(COc1ccc(C2C=CCC2)cc1)CN1CCCCC1 (stereo unspecified) | -29% | -19% | 40µM* | -4% | -4%
